{"source": "PubChem BioAssay AID602327", "about": "(NMMLSC, 2012)", "note": "The list shows a part of the results. Active and inactive are the calls of the source. Cut-off read from the data, not from the text of the source: active = inhibition above about 25%; inactive = the rest."}
{"target": "Lethal factor (Bacillus anthracis) (UniProt P15917)", "sequence (P15917 whole entry, looked up)": "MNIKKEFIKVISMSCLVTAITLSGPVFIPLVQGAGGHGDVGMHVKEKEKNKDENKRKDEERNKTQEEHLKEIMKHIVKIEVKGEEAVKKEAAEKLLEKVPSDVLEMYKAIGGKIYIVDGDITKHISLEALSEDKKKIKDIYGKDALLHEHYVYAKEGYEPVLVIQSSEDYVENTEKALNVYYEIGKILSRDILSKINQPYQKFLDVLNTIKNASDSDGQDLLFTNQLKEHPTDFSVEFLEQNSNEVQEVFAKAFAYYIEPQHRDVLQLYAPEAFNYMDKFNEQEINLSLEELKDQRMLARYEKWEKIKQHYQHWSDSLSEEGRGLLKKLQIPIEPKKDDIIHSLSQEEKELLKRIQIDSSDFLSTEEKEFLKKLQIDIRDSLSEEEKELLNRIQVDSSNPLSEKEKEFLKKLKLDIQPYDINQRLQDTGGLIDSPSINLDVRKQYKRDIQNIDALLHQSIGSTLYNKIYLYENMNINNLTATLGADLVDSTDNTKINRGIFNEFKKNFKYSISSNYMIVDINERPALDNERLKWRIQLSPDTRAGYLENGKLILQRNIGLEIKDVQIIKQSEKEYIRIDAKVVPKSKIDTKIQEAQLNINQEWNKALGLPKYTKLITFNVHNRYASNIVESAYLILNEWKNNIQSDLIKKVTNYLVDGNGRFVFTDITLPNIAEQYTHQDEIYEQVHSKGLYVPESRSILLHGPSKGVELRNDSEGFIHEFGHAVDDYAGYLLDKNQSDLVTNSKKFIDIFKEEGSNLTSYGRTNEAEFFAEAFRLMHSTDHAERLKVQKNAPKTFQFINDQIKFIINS", "experiment": "anthrax lethal factor cleavage blockers – biochemical, multiplex microsphere, confirmation (AID 602327)", "conditions": "multiplex microsphere protease cleavage assay; at 10 µM; stronger effect = higher value"}
{"smiles": "CCOc1ncccc1C(=O)OCC(=O)c1c[nH]c2ccccc12", "inhibition": "10.4% (inactive)"}
{"smiles": "O=C(OCC(=O)c1c[nH]c2ccccc12)c1cccc(O)c1", "inhibition": "-2.5% (inactive)"}
{"smiles": "COc1ccc(-c2cc3c(c4c2ccn4C)C2CCC3C2)cn1", "note": "(stereo not drawn)", "inhibition": "26.4% (active)"}
{"smiles": "Cc1ccc(CNC(=O)c2cccc3c2C(=O)c2ccc(N4CCC(C)CC4)cc2S3(=O)=O)cc1", "inhibition": "7.9% (inactive)"}
{"smiles": "CC(=O)OCCN(CCCn1c(-c2ccncc2)nc2ccccc21)c1nc(-c2ccc(C)cc2)cs1", "inhibition": "0.3% (inactive)"}
{"smiles": "Cc1cc2cc(CNC(=O)c3ccc(S(=O)(=O)N4CCOCC4)cc3)ccc2[nH]1", "inhibition": "-0.8% (inactive)"}
{"smiles": "Cc1cc2ccccc2n1CCNC(=O)COc1ccc2ccccc2c1", "inhibition": "0.2% (inactive)"}
{"smiles": "O=C(CN1CCN(c2ccccc2O)CC1)NC(=O)NCc1ccccc1", "inhibition": "-1.7% (inactive)"}
